Source: PubChem BioAssay (National Center for Advancing Translational Sciences (NCATS))
TDP1 cell noCPT – qHTS for Inhibitors of human tyrosyl-DNA phosphodiesterase 1 (TDP1): qHTS in cells in absence of CPT | DT40 Tdp1-/- hTDP1 cells, no CPT, ATP luminescence, 48 h | Potency, µM (titrated, usually from 46.2 µM), without a hit: at the top dose activity change, negative = growth inhibition, most hits filed as inhibitors | 420,000 compounds, 15% hits; note: potency is the fitted concentration of half-maximal effect; nearly all actives have a fitted effect of over 55% in size
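Compound effects on proliferation are scored in DT40 Tdp1-/-;hTDP1 cells in the absence of CPT. ATP levels (CellTiter-Glo luminescence) are recorded after a ≥48 hr, 37 °C incubation.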
HT1080 IDH1KD tx – qHTS for induction of synthetic lethality in tumor cells producing 2HG: qHTS for the HT-1080-IDH1KD cell line; HT-1080 IDH1 knockdown viability, ATP luminescence, 48 h; Potency, µM (titrated, usually from 46.1 µM), for the others: at the top dose activity, negative = toxicity, hits mostly cytotoxic; 360,000 compounds, 2% hits; AID 686971, 2013;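 note: potency is the fitted concentration of half-maximal effect; 0% = DMSO wells and -100% = cell-free medium wells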
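Using the IDH1-knockdown HT-1080 line run in the same batch and compound series as the NT line, viability after 48 h at 37 °C was determined by CellTiter-Glo luminescence and expressed as % activity.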
IL-1B inflam inh – qHTS for Inhibitors of Inflammasome Signaling: IL-1-beta AlphaLISA Primary Screen; THP-1 LPS/ATP IL-1B secretion, AlphaLISA, 16 h; hits give low values; activity change, % at 57.5 µM; 360,000 compounds, 4.7% hits; AID 743279, 2014; in the data active = activity change below about -50%; inconclusive = mostly about -30% to -49%
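THP-1 cells pretreated 1 hr with compounds (up to 57.5 uM final), then stimulated with LPS (250 ng/mL final) plus ATP (1.25 mM final); secreted IL-1B measured by AlphaLISA after 16 hr, decreased signal indicating inhibition.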
HT1080NT lethal – qHTS for induction of synthetic lethality in tumor cells producing 2HG: qHTS for the HT-1080-NT fibrosarcoma cell line. Potency, µM (titrated, usually from 46.1 µM), for inactives: at the highest dose activity, negative = less viability, hits mostly cytotoxic. HT-1080-NT fibrosarcoma viability, CellTiter-Glo ATP luminescence, 48 h. 360,000 compounds, 1.6% hits;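 note: NT is the 2HG producing partner of a matched IDH1 knockdown line; potency is the fitted concentration of half-maximal effect; 0% = DMSO-treated cells and -100% = media-only wells without cells; nearly all actives have a fitted effect of over 55% in size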
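Compounds were tested in concentration-response format on HT-1080-NT cells for 48 hours at 37 degrees C. Cell viability came from CellTiter-Glo luminescence; curves were classified by r2, response magnitude and activity.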
DT40 TDP1 CPT – qHTS for Inhibitors of human tyrosyl-DNA phosphodiesterase 1 (TDP1): qHTS in cells in presence of CPT; 420,000 compounds, 12% hits; Potency, µM (top dose mostly 46.2 µM), for the others: top-dose activity change, negative = growth inhibition, hits mostly inhibitors; chicken DT40 Tdp1-/-;hTDP1 cells + 20 nM CPT, ATP luminescence, 48 h; note: potency is the fitted concentration of half-maximal effect; nearly all actives have a fitted effect of over 55% in size
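Cell growth measured by CellTiter-Glo luminescence after a minimum 48 h, 37 C compound exposure with 20 nM CPT in Tdp1-knockout DT40 cells stably expressing hTDP1, seeded 400/well; qHTS titration format.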
ELG1 DNA repair – qHTS screen for small molecules that inhibit ELG1-dependent DNA repair in human embryonic kidney (HEK293T) cells expressing luciferase-tagged ELG1. Potency, µM (top dose mostly 46.1 µM), for the others: at the highest dose activity change, negative = inhibition, hits mostly inhibitors. HEK293T ELG1-luciferase reporter, luminescence, 16 h; DNA damage induced by 5-fluorouridine. 330,000 compounds, 2.3% hits; note: potency is the fitted concentration of half-maximal effect; nearly all actives have a fitted effect of over 55% in size
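HEK293T cells expressing luciferase-tagged ELG1 (2,000/well) received 5-Fluorouridine plus compound or DMSO for 16 hr at 37 °C. Luciferase was read by ONE-Glo luminescence after 30 min at room temperature.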
An asterisk follows results filed as active; ? = inconclusive; · = not tested or not shown; [ ] = remark or other dose. This is a sample that favours compounds with a hit; in the whole collection about 19% have one here. Unless noted, calls come from the whole dose curve; as a rule, active = well fitted curve in the direction sought with a large enough effect; inconclusive = small, poorly fitted or top-dose-only effect, or another doubt; inactive = no such curve, though single readings can be large; an effect the other way counts as inactive or inconclusive. Unless noted, % is set by controls: 0 for no effect and ±100 for the full control effect.

SMILES | TDP1 cell noCPT | HT1080 IDH1KD tx | IL-1B inflam inh | HT1080NT lethal | DT40 TDP1 CPT | ELG1 DNA repair
COC(=O)COc1cc(OCC(=O)OC)c2c(C)c(Cl)c(=O)oc2c1 | 16% | 11% | -83* | 2% | 10% | 5%
CSCCC(C(=O)Nc1c(C)cccc1C)n1c(-c2ccc(-c3ccccc3)cc2)nc2ccccc21 (stereo not drawn) | ? | 6% | -9 | 9% | 10µM* | ·
O=C(NNC(=O)C1CC1)c1ccc(F)cc1F | -11% | 14% | -7 | 19% | 13% | 15%
Cc1ccc(NC(=O)COC(=O)CN2CCSC2=O)cc1Cl | 2% | 3% | 8 | 0% | -14% | ·
CNC(=S)N/N=C/c1cn(CCOc2ccccc2OC)c2ccccc12 | 6.5µM* | -18% | -25 | -10% | 3.7µM* | -10%
Cc1cccn2c(=O)c3cc(C(=O)NC4CCCC4)c(=N)n(C4CCCCC4)c3nc12 | ? | 15% | 21 | 6% | -14% | ?
CCOc1ccc(-c2nnc(SCC(=O)NCCC(C)C)nc2-c2ccc(OCC)c(OC)c2)cc1OC | ? | · | · | · | 15µM* | ·
C=CCN(C(=O)c1ccc2snnc2c1)c1ccccc1 | -26% | 4% | 10 | 9% | 1% | 8%
COc1cc2[nH]c(=O)n(CCCC(=O)NCc3ccc(Cl)cc3)c(=O)c2cc1OC | -24% | · | · | · | -23% | ·
Cc1ccc(Cl)cc1N1CCN(C(=O)c2cc(S(=O)(=O)N3CCCCC3)cn2C)CC1 | 21µM* | · | · | · | 13µM* | ·
COc1cccc(CN2CCN(C(=O)c3cccc4ccccc34)CC2)c1OC | ? | -1% | -77* | -5% | -26% | ?
CCC(=O)Nc1c(-c2ccc(C)cc2)nc2ccc(C)cn12 | 1% | -3% | 8 | 2% | -2% | 8%
CC(C)(C)OC(=O)N1CCC(c2c(C(=O)N3CCN(c4ccccn4)CC3)cnn2-c2cccc(F)c2)CC1 | 16µM* | · | · | · | 18µM* | ·
COC(=O)C[C@H]1c2ccccc2S(=O)(=O)N1c1ccc(N(C)C)cc1 | 10µM* | · | · | · | ? | ·
CCC(=O)N1CCCC(C)(C(=O)NS(=O)(=O)c2cccs2)C1 (stereo not drawn) | 10% | 0% | -3 | 2% | 18% | ·
COc1cc(C(=O)NCCOc2ccc(Cl)cc2)ccc1OCc1c(C)noc1C | ? | -12% | 36 | -6% | -25% | 12%
CCC(C)c1ccc(S(=O)(=O)N2CCN(CC(O)COCC3CCCO3)CC2)cc1 (stereo not drawn) | -12% | 1% | -4 | 1% | -3% | -5%
Cc1ccc(S(=O)(=O)N2CCN(c3nc(-c4ncccn4)nc4ccccc34)CC2)cc1 | 11µM* | 14% | · | 1% | ? | ·
O=C1C2CC=CCC2C(=O)N1CC(=O)N(Cc1ccccc1)C1CCS(=O)(=O)C1 (stereo not drawn) | 5% | 0% | 28 | 1% | -8% | 2%
O=C(Nc1ccccc1)SC1CCCCC1 | -25% | 1% | -14 | 1% | 0% | ·
COc1ccc2c(c1)c(=O)c(C(=O)c1ccccc1)cn2Cc1ccc(C)cc1 | 16µM* | ? | -4 | ? | ? | ?
Cc1ccc(S(=O)(=O)N2CCN(C(=O)CSc3ccc(Cl)cc3)CC2)cc1 | ? | 12% | -61* | 12% | -13% | ?
CCCN(CC(=O)Nc1ccccc1C)C(=O)/C=C/c1ccc(S(=O)(=O)N2CCCCCC2)cc1 | 21µM* | -24% | -16 | -10% | ? | ?
CC[C@@H]1C=C(C)C[C@H](C)C[C@H](OC)[C@H]2O[C@@](O)(C(=O)C(=O)N3CCCC[C@H]3C(=O)O[C@H](/C(C)=C/[C@@H]3CC[C@@H](O)[C@H](OC)C3)[C@H](C)[C@@H](O)CC1=O)[C@H](C)C[C@@H]2OC | · | · | · | · | · | 8.2µM*
